According to PubChem BioAssay (NCATS):
Inconclusive results are not listed. Where a call stands in place of a potency, no number is given. Activity calls are given as the source filed them. The call rests on the fitted dose curve.

assay: Primary qHTS for Huh7 cytotoxicity: counterscreen for inhibitors of MERS-S pseudotyped particle cell entry (AID 1479147); settings: cell viability read-out; series mostly up to 57.1 µM

Compound | Potency | outcome
CSc1ccc(C(=O)c2[nH]c(=O)[nH]c2C)cc1 | inactive | 
CCN(CC)C(=O)c1cccc(C)c1 | inactive | 
NC(=O)c1ncn([C@@H]2O[C@H](CO)[C@@H](O)[C@H]2O)c1N | inactive | 
Oc1cccc(-c2c3nc(c(-c4cccc(O)c4)c4ccc([nH]4)c(-c4cccc(O)c4)c4nc(c(-c5cccc(O)c5)c5ccc2[nH]5)CC4)C=C3)c1 | inactive | 
CC(C)[C@@H]1CC[C@@H](C)CC1=O | inactive | 
CCOC(=O)Cn1cccc1-c1nc(-c2ccc(OC)cc2)c(-c2ccc(OC)cc2)s1 | inactive | 
CC(C)(C)c1ccc(C(O)CCCN2CCC(C(O)(c3ccccc3)c3ccccc3)CC2)cc1 (stereo not drawn) | inactive | 
COc1ccc2[nH]c(S(=O)Cc3ncc(C)c(OC)c3C)nc2n1 (stereo not drawn) | inactive | 
FC(F)(F)C(F)(F)C(F)(F)C(F)(F)C(F)(F)C(F)(F)C(F)(F)C(F)(F)Br | inactive | 
CC(=O)[C@H]1CC[C@H]2[C@@H]3CC=C4C[C@@H](O)CC[C@]4(C)[C@H]3CC[C@]12C | inactive | 
O=C(O)CNC(=O)c1ccccc1I | inactive | 
C[C@]12CCC(=O)C=C1CC[C@@H]1[C@@H]2[C@@H](O)C[C@@]2(C)[C@H]1CC[C@]2(O)C(=O)CO | inactive | 
CC(C)C(=O)Nc1cccc(C2CN3CCSC3=N2)c1 (stereo not drawn) | inactive | 
NC(CSCC(=O)O)C(=O)O (stereo not drawn) | inactive | 
N=C(N)c1ccc2cc(OC(=O)c3ccc(N=C(N)N)cc3)ccc2c1 | inactive | 
O=C(O)CCC(=O)OC[C@@H](NC(=O)C(Cl)Cl)[C@H](O)c1ccc([N+](=O)[O-])cc1 | inactive | 
CCOC(=O)[C@H](CCc1ccccc1)N[C@H]1CCc2ccccc2N(CC(=O)O)C1=O | inactive | 
CN(C)CC/C=C1\c2ccccc2Sc2ccc(Cl)cc21 | inactive | 
CCN(CCCc1ccccc1)CCCc1ccccc1 | inactive | 

Compound | Potency | outcome
CCCC(=O)O[C@]1(C(=O)CCl)[C@@H](C)C[C@H]2[C@@H]3CCC4=CC(=O)C=C[C@]4(C)[C@@]3(F)C(=O)C[C@@]21C | inactive | 
CCOC(=O)C1=C[C@]2(CC)CCCN3CCc4c(n1c1ccccc41)[C@@H]32 | inactive | 
CCCc1cc(C(N)=S)ccn1 | inactive | 
Cn1c(=O)c2c(ncn2C)n(C)c1=O | inactive | 
CCCCCC1Nc2cc(C(F)(F)F)c(S(N)(=O)=O)cc2S(=O)(=O)N1 (stereo not drawn) | inactive | 
O=C1OC2(c3ccccc31)c1cc(I)c(O)c(I)c1Oc1c2cc(I)c(O)c1I | inactive | 
Cc1cccc(N(C)C(=S)Oc2ccc3ccccc3c2)c1 | inactive | 
CCOc1c(N2CCOCC2)cnn(C)c1=O | inactive | 
CNC(=O)c1c(I)c(NC(=O)CCCCC(=O)Nc2c(I)c(C(=O)O)c(I)c(C(=O)NC)c2I)c(I)c(C(=O)O)c1I | inactive | 
COc1cc(C(=O)OCCCN2CCCN(CCCOC(=O)c3cc(OC)c(OC)c(OC)c3)CC2)cc(OC)c1OC | inactive | 
CC(C(O)c1ccc(O)cc1)N1CCC(Cc2ccccc2)CC1 (stereo not drawn) | inactive | 
CCCCOc1ccc(CC(=O)NO)cc1 | inactive | 
CC(=O)OCC(=O)[C@@]1(O)CCC2C3CCC4=CC(=O)CC[C@]4(C)C3[C@@H](O)C[C@@]21C (stereo partly drawn) | inactive | 
CC(C)(C)CC(=O)OCC(=O)[C@@]1(O)CC[C@H]2[C@@H]3CCC4=CC(=O)C=C[C@]4(C)[C@H]3[C@@H](O)C[C@@]21C | inactive | 
CN1C[C@H](C(=O)N[C@]2(C)O[C@@]3(O)[C@@H]4CCCN4C(=O)[C@H](Cc4ccccc4)N3C2=O)C[C@@H]2c3cccc4[nH]cc(c34)C[C@H]21 | inactive | 
CCN(CCCCOC(=O)c1ccc(OC)c(OC)c1)C(C)Cc1ccc(OC)cc1 (stereo not drawn) | inactive | 
CCOC(=O)C1=C(C)NC(C)=C(C(=O)OCC)C1c1ccccc1/C=C/C(=O)OC(C)(C)C | inactive | 
C[N+]1(CC2COC(c3ccccc3)(C3CCCCC3)O2)CCCCC1 (stereo not drawn) | inactive | 
NC(N)=NCCC[C@H](N)C(=O)O |  | inactive [at 5.34 µM]
